Experimental data as given in PubChem BioAssay (EPA / NIEHS).
Activity calls are given as the source filed them. The calls were made as follows: active = hit-call score of the fitted dose curve at least 0.9, where 1 is the maximum; inactive = score below 0.9.

Columns and labels:
Conditions in all cases: mRNA level, 48 h; actives raise or lower the signal
[1] = read-out: Cytochrome P450 (CYP24A1), CYP24A1 (gene 1591); test: LTEA_HepaRG_CYP24A1: Life Technologies and Expression Analysis (LTEA) Assay for Cytochrome P450 (CYP24A1) using HepaRG (AID 2283478)
Summary of the method: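 qRT-PCR read-out: CYP24A1 transcript levels normalized to three housekeeping genes, bidirectional curve fits against 0.5% DMSO baseline. Human HepaRG cells treated 48 h with chemicals at eight concentrations from 100 uM in half-log steps.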

[2] = read-out: Cytochrome P450 (CYP1A2), CYP1A2 (gene 1544); test: LTEA_HepaRG_CYP1A2: Life Technologies and Expression Analysis (LTEA) Assay for Cytochrome P450 (CYP1A2) using HepaRG (AID 2283479)
Summary of the method: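 HepaRG, 48 h exposure, top 100 uM, half-log 8-pt, 0.5% DMSO vehicle, duplicates. Readout: TaqMan qRT-PCR of CYP1A2 mRNA, housekeeping-normalized (ACTB/GAPDH/POLR2A). Gain/loss fit relative to DMSO baseline.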

[3] = read-out: cysteine-aspartic acid protease (CASP8), CASP8 (gene 841); test: LTEA_HepaRG_CASP8: Life Technologies and Expression Analysis (LTEA) Assay for cysteine-aspartic acid protease (CASP8) using HepaRG (AID 2283480)
Summary of the method: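 Differentiated HepaRG cells in serum-free induction medium, 48 h exposure, eight-point half-log series from 100 uM in 0.5% DMSO, duplicates. CASP8 mRNA by qRT-PCR, normalized to ACTB, GAPDH, POLR2A; bidirectional fit versus DMSO.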

[4] = read-out: Cytochrome P450 (CYP2B6), CYP2B6 (gene 1555); test: LTEA_HepaRG_CYP2B6: Life Technologies and Expression Analysis (LTEA) Assay for Cytochrome P450 (CYP2B6) using HepaRG (AID 2283481)
Summary of the method: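 Read-out is CYP2B6 mRNA by TaqMan qRT-PCR, normalized to three housekeeping genes and fitted bidirectionally against 0.5% DMSO baseline. Human HepaRG cells received test chemicals for 48 h, top concentration 100 uM, half-log dilutions.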

[5] = read-out: Cytochrome P450 2C19 (Homo sapiens) (UniProt P33261); test: LTEA_HepaRG_CYP2C19: Life Technologies and Expression Analysis (LTEA) Assay for CYP2C19 using HepaRG (AID 2283482)
Summary of the method: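 HepaRG, 48 h chemical exposure, 8-pt half-log series from 100 uM in 0.5% DMSO, duplicates. Readout: CYP2C19 mRNA by TaqMan qRT-PCR, housekeeping-normalized. Bidirectional fit vs DMSO baseline; phenobarbital 1mM as induction control.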

CYP2C8 (gene 1558) = test: LTEA_HepaRG_CYP2C8: Life Technologies and Expression Analysis (LTEA) Assay for CYP2C8 using HepaRG (AID 2283483)
Summary of the method: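 Differentiated HepaRG cells in serum-free induction medium exposed 48 h in duplicate to 8 half-log concentrations from 100 uM in 0.5% DMSO. CYP2C8 mRNA by qRT-PCR normalized to ACTB, GAPDH, POLR2A; bidirectional fit versus DMSO.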

CYP2C9 (gene 1559) = test: LTEA_HepaRG_CYP2C9: Life Technologies and Expression Analysis (LTEA) Assay for CYP2C9 using HepaRG (AID 2283484)
Summary of the method: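 Differentiated human HepaRG cells in serum-free induction medium were exposed 48 h to chemicals in 8-point half-log series from 100 uM (0.5% DMSO), in duplicate. CYP2C9 mRNA was measured by qRT-PCR, normalized to ACTB/GAPDH/POLR2A, with bidirectional fitting versus DMSO.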

CYP2E1 (gene 1571) = test: LTEA_HepaRG_CYP2E1: Life Technologies and Expression Analysis (LTEA) Assay for CYP2E1 using HepaRG (AID 2283485)
Summary of the method: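 Differentiated HepaRG cells were treated in duplicate for 48 h with chemicals in 0.5% DMSO, from 100 uM downward in half-log dilutions. RNA was then analysed by qRT-PCR for CYP2E1 induction or loss.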

CYP4A11 (gene 1579) = test: LTEA_HepaRG_CYP4A11: Life Technologies and Expression Analysis (LTEA) Assay for CYP4A11 using HepaRG (AID 2283486)
Summary of the method: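 CYP4A11 transcript levels were quantified by TaqMan qRT-PCR after HepaRG human liver cells were treated for 48 hours with test chemicals (top 100 uM, half-log dilutions, 0.5% DMSO). Gain or loss of signal was fitted relative to DMSO.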

[6] = read-out: Cytochrome P450 3A4 (Homo sapiens) (UniProt P08684); test: LTEA_HepaRG_CYP3A4: Life Technologies and Expression Analysis (LTEA) Assay for CYP3A4 using HepaRG (AID 2283487)
Summary of the method: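 In a human hepatic line (HepaRG), duplicate wells were treated 48 h with up to 100 uM chemical in half-log dilutions. Endpoint: CYP3A4 mRNA induction or loss relative to 0.5% DMSO vehicle, by qRT-PCR.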

[7] = read-out: Pro-epidermal growth factor (Homo sapiens) (UniProt P01133); test: LTEA_HepaRG_EGF: Life Technologies and Expression Analysis (LTEA) Assay for Epidermal growth factor (EGF) using HepaRG (AID 2283489)
Summary of the method: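 qRT-PCR readout of EGF transcript after 48 h chemical exposure of HepaRG cells; eight concentrations from 100 uM down in half-log steps, duplicate wells, 0.5% DMSO vehicle. Bidirectional curve fitting against DMSO baseline.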

[8] = read-out: Early growth response protein 1 (EGR1) transcription factor, EGR1 (gene 1958); test: LTEA_HepaRG_EGR1: Life Technologies and Expression Analysis (LTEA) Assay for Early growth response protein 1 (EGR1) transcription factor using HepaRG (AID 2283490)
Summary of the method: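 Differentiated HepaRG cells in serum-free induction medium exposed 48 hours, duplicate, to 8 half-log concentrations up to 100 uM in 0.5% DMSO. EGR1 mRNA measured by TaqMan qRT-PCR, normalized to ACTB, GAPDH, POLR2A; bidirectional fit versus DMSO.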

[9] = read-out: Ezrin (EZR), EZR (gene 7430); test: LTEA_HepaRG_EZR: Life Technologies and Expression Analysis (LTEA) Assay for Ezrin (EZR) using HepaRG (AID 2283491)
Summary of the method: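 Gain or loss of EZR mRNA is scored relative to 0.5% DMSO in human HepaRG cultures treated 48 h with test chemicals in duplicate, eight half-log concentrations from 100 uM.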

CYP3A5 (gene 1577) = test: LTEA_HepaRG_CYP3A5: Life Technologies and Expression Analysis (LTEA) Assay for CYP3A5 using HepaRG (AID 2283493)
Summary of the method: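 mRNA induction or loss of CYP3A5 assessed in HepaRG after 48 h dosing, 100 uM top concentration, duplicate wells; TaqMan qRT-PCR with ACTB, GAPDH, POLR2A normalization; 0.5% DMSO as negative control.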

[10] = read-out: Fatty Acid-Binding Protein 1 (FABP1), FABP1 (gene 2168); test: LTEA_HepaRG_FABP1: Life Technologies and Expression Analysis (LTEA) Assay for Fatty Acid-Binding Protein 1 (FABP1) using HepaRG (AID 2283494)
Summary of the method: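 Differentiated human HepaRG cells exposed 48 h in serum-free induction medium to eight half-log concentrations up to 100 uM (0.5% DMSO), duplicate. FABP1 mRNA by qRT-PCR, normalised to ACTB, GAPDH, POLR2A; bidirectional fitting against DMSO.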

[11] = read-out: Cytochrome P450 7A1 (Homo sapiens) (UniProt P22680); test: LTEA_HepaRG_CYP7A1: Life Technologies and Expression Analysis (LTEA) Assay for Cytochrome P450 7A1 (CYP7A1) using HepaRG (AID 2283496)
Summary of the method: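 Gene expression endpoint in human HepaRG liver cells treated for 48 h with test chemicals (up to 100 uM, 0.5% DMSO). Values come from bidirectional concentration-response fitting versus DMSO.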

[12] = read-out: Cytochrome P450 3A7 (Homo sapiens) (UniProt P24462); test: LTEA_HepaRG_CYP3A7: Life Technologies and Expression Analysis (LTEA) Assay for CYP3A7 using HepaRG (AID 2283492)
Summary of the method: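 CYP3A7 transcript levels were read by TaqMan qRT-PCR on Fluidigm arrays after 48 h chemical exposure of human HepaRG cells, with housekeeping-gene normalisation. Eight half-log concentrations up to 100 uM in 0.5% DMSO were tested in duplicate.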

[13] = read-out: Cytochrome P450 4A22 (Homo sapiens) (UniProt Q5TCH4); test: LTEA_HepaRG_CYP4A22: Life Technologies and Expression Analysis (LTEA) Assay for Cytochrome P450 4A22 (CYP4A22) using HepaRG (AID 2283495)
Summary of the method: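 HepaRG, 48 h post-plating -> serum-free induction medium; dosed 48 h, duplicate, 8 conc. (100 uM top, half-log), 0.5% DMSO. Readout: CYP4A22 mRNA by qRT-PCR, ACTB/GAPDH/POLR2A normalization; gain/loss fit relative to DMSO.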

[14] = read-out: Glutathione S-Transferase (GSTA2), GSTA2 (gene 2939); test: LTEA_HepaRG_GSTA2: Life Technologies and Expression Analysis (LTEA) Assay for Glutathione S-Transferase (GSTA2) using HepaRG (AID 2283497)
Summary of the method: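 Differentiated human HepaRG cells were exposed in duplicate for 48 h in serum-free induction medium, 8 points from 100 uM top in half-log steps, 0.5% DMSO. GSTA2 mRNA was measured by TaqMan qRT-PCR, normalized to ACTB, GAPDH and POLR2A; bidirectional fit versus DMSO.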

[15] = read-out: DNA damage-inducible transcript 3 (DDIT3), DDIT3 (gene 1649); test: LTEA_HepaRG_DDIT3: Life Technologies and Expression Analysis (LTEA) Assay for DNA damage-inducible transcript 3 (DDIT3) using HepaRG (AID 2283488)
Summary of the method: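 Changes in DDIT3 transcript, in either direction relative to 0.5% DMSO vehicle, were quantified by TaqMan qRT-PCR after 48 h chemical exposure of HepaRG cells at 8 concentrations, maximum 100 uM.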

Measured: outcome

Sequence of Cytochrome P450 2C19 (Homo sapiens) (P33261 whole entry, looked up): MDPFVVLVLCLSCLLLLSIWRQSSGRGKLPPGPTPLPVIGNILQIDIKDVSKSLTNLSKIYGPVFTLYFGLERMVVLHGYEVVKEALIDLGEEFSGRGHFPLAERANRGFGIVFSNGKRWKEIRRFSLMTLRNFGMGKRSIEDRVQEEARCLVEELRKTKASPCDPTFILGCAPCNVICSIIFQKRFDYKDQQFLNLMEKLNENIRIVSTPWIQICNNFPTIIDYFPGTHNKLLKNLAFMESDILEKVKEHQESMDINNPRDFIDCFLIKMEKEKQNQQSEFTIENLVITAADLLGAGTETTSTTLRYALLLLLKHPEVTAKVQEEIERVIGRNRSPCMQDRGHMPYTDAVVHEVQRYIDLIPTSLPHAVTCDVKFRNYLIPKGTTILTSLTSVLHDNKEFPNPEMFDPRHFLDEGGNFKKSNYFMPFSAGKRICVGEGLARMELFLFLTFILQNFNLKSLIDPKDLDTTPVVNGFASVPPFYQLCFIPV
Sequence of Cytochrome P450 3A7 (Homo sapiens) (P24462 whole entry, looked up): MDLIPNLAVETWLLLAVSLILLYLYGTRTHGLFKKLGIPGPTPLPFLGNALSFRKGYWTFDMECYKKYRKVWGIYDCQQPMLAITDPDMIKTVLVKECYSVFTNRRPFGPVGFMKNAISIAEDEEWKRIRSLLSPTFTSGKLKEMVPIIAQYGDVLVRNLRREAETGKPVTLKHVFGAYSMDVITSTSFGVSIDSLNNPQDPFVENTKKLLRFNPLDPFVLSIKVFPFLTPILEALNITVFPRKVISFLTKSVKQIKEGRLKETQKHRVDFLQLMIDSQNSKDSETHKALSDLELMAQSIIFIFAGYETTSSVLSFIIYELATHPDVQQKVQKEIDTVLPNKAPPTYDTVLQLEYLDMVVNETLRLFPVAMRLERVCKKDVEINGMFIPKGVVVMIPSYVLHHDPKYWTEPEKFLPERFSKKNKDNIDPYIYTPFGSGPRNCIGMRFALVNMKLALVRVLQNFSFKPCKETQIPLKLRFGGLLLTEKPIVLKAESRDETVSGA
Sequence of Cytochrome P450 3A4 (Homo sapiens) (P08684 whole entry, looked up): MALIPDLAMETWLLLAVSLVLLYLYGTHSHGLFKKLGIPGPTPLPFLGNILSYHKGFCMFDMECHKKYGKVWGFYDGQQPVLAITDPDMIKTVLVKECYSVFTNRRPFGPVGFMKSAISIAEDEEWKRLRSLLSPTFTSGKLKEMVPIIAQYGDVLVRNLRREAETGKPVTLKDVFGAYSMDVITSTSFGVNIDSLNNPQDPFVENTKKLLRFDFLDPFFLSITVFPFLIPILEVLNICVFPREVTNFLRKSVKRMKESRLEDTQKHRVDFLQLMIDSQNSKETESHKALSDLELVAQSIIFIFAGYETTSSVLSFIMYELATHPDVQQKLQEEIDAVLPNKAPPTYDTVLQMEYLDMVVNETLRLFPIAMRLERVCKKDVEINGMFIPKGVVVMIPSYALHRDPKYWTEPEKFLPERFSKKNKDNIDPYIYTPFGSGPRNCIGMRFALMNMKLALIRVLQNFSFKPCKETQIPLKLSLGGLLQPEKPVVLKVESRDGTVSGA

OCCC(F)(F)C(F)(F)C(F)(F)C(F)(F)C(F)(F)C(F)(F)C(F)(F)C(F)(F)F
not listed: [12] | [13] | [14] | [15]
inactive: all other assays above

CN1CCC[C@H]1c1cccnc1
not listed: CYP2C9 (gene 1559) | [15]
inactive: all other assays above

OC1CCC(C2CCCCC2)CC1 (centres undefined)
not listed: [1] | [14]
inactive: all other assays above

CCCCC(CC)COC(=O)CCCCC(=O)OCc1ccccc1 (centres undefined)
not listed: [13] | [14] | [15]
inactive: all other assays above
